Ba/F3 V617F tox – loss of viability in JAK2V617F-driven Ba/F3 cells; Ba/F3 EpoR-JAK2V617F viability, ATP luminescence; inhibition, % at 5.6 µM; 220,000 tested, 1.1% active;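 active = inhibition above the campaign mean plus 3 SD over all tested compounds, cut at about 24% in these data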;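 note: cytokine-independent growth of Ba/F3 cells driven by EpoR plus mutant JAK2; 0% = DMSO-treated cells and 100% = JAK inhibitor I control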
BaF3 tox – counter-screen for JAK2V617F inhibitors: parental Ba/F3 viability inhibitors. inhibition, % at 5.6 µM. AID 1486. CellTiter-Glo ATP luminescence. 220,000 tested, 1.1% active;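 active = inhibition above a per-campaign cutoff, the mean inhibition of all tested compounds plus 3 SD, cut at about 27% in these data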;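 note: 0% = DMSO wells and 100% = JAK Inhibitor I control wells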
APP transl inh – APP translation inhibition; 190,000 tested, 0.82% active; AID 1285; inhibition, % at 2 µM; SH-SY5Y APP 5'UTR-luciferase reporter, luminescence;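 active = inhibition above a set limit, derived from the sample mean plus 3 SD, cut at about 45% in these data; inconclusive = one replicate passes the limit while the other fails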
KLF5 inhibitor – inhibitors of KLF5 expression; inhibition, % at 5 µM; DLD-1 KLF5 promoter-luciferase reporter, luminescence; 290,000 tested, 0.23% active; AID 1700;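 active = inhibition above a per-plate limit of that plate's mean compound inhibition plus 3 SD, cut at about 60% in these data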;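 note: 0% = DMSO wells and 100% = LY294002 at 200 µM; higher means less KLF5 promoter-driven luciferase light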
aSyn UTR inh – 5' untranslated region of α-synuclein, MLPCN primary screen; alpha-synuclein 5'UTR reporter, inhibitor activity; inhibition, % (tested at 7.5 µM); 300,000 tested, 0.82% active; AID 1813; in the data active = inhibition above about 60%; inconclusive = no clear call, values can overlap the other calls;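 note: H4 neuroglioblastoma cells stably carrying SNCA 5'UTR luciferase fusion; 0% = DMSO wells and 100% = positive control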
IEC-6 tox – kills IEC-6 intestinal cells in KLF5 counter-screen | 290,000 tested, 0.78% active | IEC-6 cytotoxicity, luminescence viability | inhibition, % at 5 µM;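 note: 0% = plate median of test compound wells and 100% = cytotoxic reference compound wells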
BaF3 parental 2 – counter-screen for JAK2V617F inhibitors: parental Ba/F3 viability inhibitors. 580 tested, 31% active. AID 1520. inhibition, % at 5.6 µM. CellTiter-Glo luminescence; cells kept alive by added IL-3. shares compounds with Ba/F3 V617F tox;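 active = cell growth inhibition above the hit limit set in the earlier mutant JAK2 cell screen, cut at about 27% in these data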;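 note: plate controls were DMSO-treated cells for no effect and JAK Inhibitor I control wells for full effect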
JAK2V617F conf – Ba/F3 EpoR-JAK2V617F viability loss, confirmation; shares compounds with Ba/F3 V617F tox; CellTiter-Glo luminescence; inhibition, % at 5.6 µM; 580 tested, 66% active;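 active = mean inhibition above the hit cutoff derived in the earlier primary screen, cut at about 25% in these data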;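 note: 0% = DMSO-treated cells and 100% = JAK inhibitor I control wells; higher means lower luminescence from reduced cell ATP and viability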
IEC-6 cytotox cf – IEC-6 cytotoxicity, confirmation assay | AID 1907 | IEC-6 rat intestinal epithelial viability, luminescence | inhibition, % at 5 µM | 1,900 tested, 63% active | shares compounds with IEC-6 tox;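 note: 0% = vehicle and 100% = reference cytotoxic drug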
Numbers without * were called inactive. An excerpt weighted towards active compounds, which were near 2.1% of everything screened. Cut-off read from the data, not from the text of the source, unless noted: active = inhibition above about 22%; inactive = the rest.

`COc1ccccc1C1/C(=C(\O)c2ccc3c(c2)OCCO3)C(=O)C(=O)N1Cc1cccnc1` (configuration not stated) gave KLF5 inhibitor -6, aSyn UTR inh -13 and IEC-6 tox 2.
`COc1ccc(-c2cnc3c(c2)CCC3(C#N)C#N)cc1` gave Ba/F3 V617F tox 38*, BaF3 tox 9, APP transl inh 62*, KLF5 inhibitor 19, aSyn UTR inh 29, IEC-6 tox 70*, BaF3 parental 2 1, JAK2V617F conf 78* and IEC-6 cytotox cf 6.
For CCC(=O)N1CCN(c2ccc(NC(=O)c3ccc([N+](=O)[O-])o3)cc2)CC1 the results were Ba/F3 V617F tox 34*, BaF3 tox -14, APP transl inh 48*, KLF5 inhibitor 4, aSyn UTR inh inconclusive, IEC-6 tox 97*, BaF3 parental 2 45*, JAK2V617F conf 95* and IEC-6 cytotox cf 51*.
For Cc1cc(C)c2[nH]c(C(=O)Nc3ccc(F)cc3Br)cc2c1 the results were KLF5 inhibitor -30, aSyn UTR inh -34 and IEC-6 tox 4.
Cc1noc(C)c1CSc1nc2ccccc2c(=O)n1-c1ccccc1 was read as Ba/F3 V617F tox 29*, BaF3 tox 26, APP transl inh 24, KLF5 inhibitor 7, aSyn UTR inh 1, IEC-6 tox 30*, BaF3 parental 2 33*, JAK2V617F conf 54* and IEC-6 cytotox cf 38*.
CC(C)CNc1nc(N)c([N+](=O)[O-])c(N2CCCCCC2)n1 was read as KLF5 inhibitor -23, aSyn UTR inh 10 and IEC-6 tox 0.
Screening Cc1ccc2[nH]c3c(c2c1)CCCC3NCCO (configuration not stated) returned KLF5 inhibitor -36, aSyn UTR inh 21 and IEC-6 tox 8.
CN(C(=O)c1cccc(C#CC(C)(C)O)c1)C1CCCN(Cc2ccccc2F)C1 (configuration not stated) was read as KLF5 inhibitor -2, aSyn UTR inh 26 and IEC-6 tox -3.
Screening COc1ccc(N(C(=O)CCl)C(C(=O)NCCc2ccccc2)c2cccs2)cc1Cl (configuration not stated) returned Ba/F3 V617F tox 101*, BaF3 tox -2, APP transl inh -2, KLF5 inhibitor 1, aSyn UTR inh 16, IEC-6 tox 78*, BaF3 parental 2 25, JAK2V617F conf 99* and IEC-6 cytotox cf 42*.
`Cc1ccc(N(C(=O)CCl)C(C(=O)NC2CCCCC2)c2cccnc2)cc1C` (configuration not stated) gave Ba/F3 V617F tox 86*, BaF3 tox -3, APP transl inh 30, KLF5 inhibitor -11, aSyn UTR inh 22, IEC-6 tox 80*, BaF3 parental 2 77*, JAK2V617F conf 100* and IEC-6 cytotox cf 63*.
Cc1cc2[nH]c3c(c[n+](C)c4ccccc34)c2cc1C was read as Ba/F3 V617F tox 33*, BaF3 tox 4, APP transl inh 83*, KLF5 inhibitor 58, aSyn UTR inh 101*, IEC-6 tox 65*, BaF3 parental 2 15, JAK2V617F conf 92* and IEC-6 cytotox cf 55*.
Cc1cccc(C=Nc2ccccc2C(N)=O)c1 was read as Ba/F3 V617F tox 9, BaF3 tox 9, APP transl inh 1, KLF5 inhibitor 13, aSyn UTR inh -70 and IEC-6 tox 9.
For CCCS(=O)(=O)c1nnnn1-c1cccc(OC)c1 the results were Ba/F3 V617F tox 39*, BaF3 tox 5, APP transl inh 62*, KLF5 inhibitor 5, aSyn UTR inh -6, IEC-6 tox 33*, BaF3 parental 2 76*, JAK2V617F conf 99* and IEC-6 cytotox cf 48*.
CC(Cc1ccccc1)Nc1ncnc2c1ncn2C1OC(CO)C(O)C1O (configuration not stated) was read as aSyn UTR inh -23.
`CC(=O)c1cccc(NC(=O)C(C)OC(=O)Cc2n[nH]c(=O)c3ccccc23)c1` (configuration not stated) gave KLF5 inhibitor -29, aSyn UTR inh -22 and IEC-6 tox -4.
CC(C)CN(C(=O)COC(=O)c1cccc2ccccc12)c1c(N)n(Cc2ccccc2)c(=O)[nH]c1=O was read as aSyn UTR inh 46.
For Cc1cc2c(cc(C(=O)OCC(=O)NCc3cccs3)n2C(C)C)o1 the results were Ba/F3 V617F tox 37*, BaF3 tox 18, APP transl inh 75*, KLF5 inhibitor 58, aSyn UTR inh 39, IEC-6 tox 77*, BaF3 parental 2 41*, JAK2V617F conf 90* and IEC-6 cytotox cf 55*.
Screening COc1cccc(N(C(=O)CCl)C(C(=O)NCCc2ccccc2)c2cccs2)c1 (configuration not stated) returned Ba/F3 V617F tox 99*, BaF3 tox 4, APP transl inh 4, KLF5 inhibitor 2, aSyn UTR inh -112, IEC-6 tox 87*, BaF3 parental 2 21, JAK2V617F conf 99* and IEC-6 cytotox cf 41*.
Screening CCc1ccccc1NC(=S)NNC(=O)c1ccccc1Cl returned Ba/F3 V617F tox -1, BaF3 tox 7, APP transl inh -31, KLF5 inhibitor -14, aSyn UTR inh -49 and IEC-6 tox -4.
For CCOc1ccccc1C(=O)Nc1ccsc1C(=O)OC the results were Ba/F3 V617F tox 54*, BaF3 tox 16, APP transl inh 85*, KLF5 inhibitor 12, aSyn UTR inh 65*, IEC-6 tox 32*, BaF3 parental 2 58*, JAK2V617F conf 94* and IEC-6 cytotox cf 53*.
COC(=O)/C=C/S(=O)(=O)c1ccc(NC(C)=O)cc1 was read as Ba/F3 V617F tox 26*, BaF3 tox 19, APP transl inh 83*, KLF5 inhibitor -35, aSyn UTR inh -10, IEC-6 tox 27*, BaF3 parental 2 12, JAK2V617F conf 12 and IEC-6 cytotox cf 0.
`Cc1ccccc1N=Nc1c(C)[nH]n(-c2ccccc2)c1=O` gave Ba/F3 V617F tox -1, BaF3 tox 6, APP transl inh 7, KLF5 inhibitor -43 and IEC-6 tox -1.
NC(=O)c1nsc(C(=O)N(c2ccccc2)C(C(=O)NC2CCCCC2)c2ccc(O)cc2)c1N (configuration not stated) was read as KLF5 inhibitor 1, aSyn UTR inh 14 and IEC-6 tox -1.
